# Shown are actives, neighbours in structure and some others; about 3.3% of the full set was active somewhere.
# NRP1-CendR mod: alters CendR peptide binding to human NRP-1 | inhibition, % at 25 µM | AID 602438 | O14786 | FAM-RPARPAR peptide binding to NRP-1, fluorescence polarization | 0.85% of 360,000 active;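 active = inhibition or corrected inhibition above about 18%, plus a signal ratio from 0.5 to 1.5, limit read from the data, passing the limit was not always enough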
# TPT1 inh: blocks Candida albicans tRNA 2'-phosphotransferase | recombinant caTPT1, FP RNA substrate dephosphorylation | inhibition, % at 5 µM | 0.81% of 300,000 active;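 active = inhibition above the mean of all tested compounds plus 3 SD, set per screening campaign, cut at about 24% in these data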;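 also: plate controls were DMSO alone for no effect and ferristatin control at 100 nM for full effect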
# Rpn11 inh: inhibitors of human proteasome Rpn11. human 26S proteasome, Ub4-pepOG fluorescence polarization; 20S core pre-blocked with epoxomicin. inhibition, % at 20 µM. 0.59% of 360,000 active;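 active = inhibition at 20 µM, scaled to each plate's controls, above about 33%, limit read from the data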
# Target sequence (O00487 whole entry, looked up): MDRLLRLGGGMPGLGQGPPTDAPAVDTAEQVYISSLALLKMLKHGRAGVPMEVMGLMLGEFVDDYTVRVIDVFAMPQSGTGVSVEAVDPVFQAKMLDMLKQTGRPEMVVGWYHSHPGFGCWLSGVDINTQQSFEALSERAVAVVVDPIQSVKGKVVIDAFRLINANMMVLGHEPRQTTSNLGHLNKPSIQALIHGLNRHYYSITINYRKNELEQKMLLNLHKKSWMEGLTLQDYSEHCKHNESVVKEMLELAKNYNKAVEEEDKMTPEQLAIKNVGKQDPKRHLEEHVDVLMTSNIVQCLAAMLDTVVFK
# HNF4A DNA FP: change in binding of human HNF4 alpha to DNA | P41235 | HNF4a-FITC DNA binding, fluorescence polarization, 1 h | activity change, % at 10 µM | 0.3% of 360,000 active; in the data active = activity change above about 30%, passing the limit was not always enough
# Fh CTSL1 inh: blocks F. hepatica cathepsin L1 in PFM18AAP counter-screen. recombinant F. hepatica cathepsin L1, Z-Leu-Arg-MCA fluorescence. inhibition, % at 5.96 µM. 0.49% of 300,000 active. AID 1906;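 active = inhibition above the mean of all tested compounds plus 3 SD, set per screening campaign, cut at about 17% in these data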;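 also: 0% = plate median of test compound wells and 100% = 1 µM Z-Phe-Ala-diazomethylketone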
# PHOSPHO1 inh: PHOSPHO1 (human) inhibition; recombinant PHOSPHO1, absorbance phosphatase assay; inhibition, % at 13.3 µM; 1.1% of 290,000 active; AID 1565; in the data active = inhibition above about 60%
# Target sequence (Q8TCT1 whole entry, looked up): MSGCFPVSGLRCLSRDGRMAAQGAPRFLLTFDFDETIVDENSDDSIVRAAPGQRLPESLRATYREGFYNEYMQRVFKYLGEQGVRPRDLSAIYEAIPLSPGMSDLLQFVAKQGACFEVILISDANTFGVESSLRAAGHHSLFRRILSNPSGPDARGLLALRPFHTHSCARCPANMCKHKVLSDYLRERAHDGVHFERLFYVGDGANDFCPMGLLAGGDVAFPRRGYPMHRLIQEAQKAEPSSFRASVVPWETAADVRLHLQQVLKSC
# TPT1 inh confirm: TPT1 (C. albicans) inhibition, confirmation; shares compounds with TPT1 inh; recombinant caTPT1, fluorescence polarization, RNase T1 coupled; inhibition, % at 5 µM; 74% of 2,400 active;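 active = inhibition above the primary screen limit, the mean inhibition of all tested compounds plus 3 SD, cut at about 25% in these data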
# RNase T1 counter: counter-screen for TPT1 inhibitors: inhibitors of Aspergillus oryzae RNase T1 | shares compounds with TPT1 inh | RNase T1 cleavage, fluorescence polarization, 1536-well | inhibition, % at 5 µM | 83% of 2,400 active;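 active = inhibition above the solvent-only control well mean plus 3 SD, limit set per screening run, cut at about 23% in these data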;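 also: plate controls were DMSO wells with enzyme for no effect and wells without RNase T1 for full effect; inhibitors block cleavage so intact labeled substrate keeps polarization high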
# The depositor's hits bear a star; . = no result shown.
SMILES,NRP1-CendR mod,TPT1 inh,Rpn11 inh,HNF4A DNA FP,Fh CTSL1 inh,PHOSPHO1 inh,TPT1 inh confirm,RNase T1 counter
COCCN=c1scc(-c2ccco2)n1/N=C/c1ccc(O)c(O)c1O,-43,52*,4,-45,1,-73,60*,70*
CCOc1cc([N+](=O)[O-])cc2c1C(=O)Nc1ccccc1O2,-89,30*,.,14,-6,-2,44*,55*
O=C(Nc1nc2ccccc2s1)c1cccc(S(=O)(=O)N2CCc3ccccc32)c1,-18,-1,6,5,1,30,.,.
CC(c1ccccc1)N1C(=O)/C(=C/c2ccncc2)SC1=S (centres undefined),5,0,-1,-1,2,40,.,.
CN(CCn1ccnc1)Cc1cn(Cc2ccccc2)nc1-c1ccc2c(c1)OCO2,-3,-6,-7,-3,1,27,.,.
Cc1ccc(C)c(NC2=C(Cl)C(=O)OC2OC(=O)c2ccco2)c1 (centres undefined),-4,3,0,-3,10,-9,.,.
COc1cccc(OC)c1-c1nn(-c2ncc(C(F)(F)F)cc2Cl)c(=O)o1,-7,0,1,0,-3,30,.,.
CNC(=O)c1c(NC(=O)c2ccc(S(=O)(=O)N3CCCC3)cc2)sc2c1CCN(C(C)C)C2,.,148*,.,.,1,38,153*,145*
O=C(c1cccn2c(=O)c3ccccc3nc12)N1CCN(Cc2ccc3c(c2)OCO3)CC1,-10,-1,0,10,0,30,.,.
Cc1cc(C)cc(NC(=O)CSc2ccc(-c3ccccn3)nn2)c1,-6,-3,-3,2,1,56,.,.
COc1ccc(-c2cc3ccccc3oc2=O)cc1NC(=O)c1cccnc1,3,1,-2,1,5,22,.,.
CCc1ccc(S(=O)(=O)/N=C2\C=CC(=O)c3ccccc32)cc1,.,-3,.,.,-2,11,.,.
Cc1ccc2nc(Cl)c(/C=N/Nc3ccc(C(=O)O)cc3)cc2c1,-75,30*,11,0,3,-107,36*,47*
CCOC(=O)[C@]12CCC=C1N(Cc1cccc3ccccc13)C(=O)[C@H](CC(=O)NCCc1ccccc1OC)C2,5,.,.,0,.,.,.,.
CCOc1cc(/C=N/NC(=O)c2ccc(CN3CCOCC3)cc2)ccc1OC,1,-6,3,3,-1,-16,.,.
Cn1cc(C(=O)N/N=C/c2c(O)ccc3ccccc23)ccc1=O,-22,57*,25,21,1,27,70*,54*
N#C/C(=C\N1CCN(Cc2ccc3c(c2)OCO3)CC1)c1nc2ccccc2s1,-61,52*,.,30*,1,7,58*,66*
Cc1cccc2sc(NC(=O)CN3C(=O)NC4(CCCC4)C3=O)nc12,4,3,-18,-1,-2,36,.,.
N=C1S/C(=C\c2ccc(-c3cccc(Cl)c3)o2)C(=O)N1c1nccs1,-48,29*,6,-18,6,-1,32*,35*
COc1ccccc1C1C([N+](=O)[O-])=CC([N+](=O)[O-])=CN1C (centres undefined),-53,42*,5,-1,5,0,52*,61*
COc1ccc(CCNC(=O)c2cccn2C)cc1,7,1,-2,3,-1,10,.,.
CS(=O)(=O)/C(C#N)=C\c1cnc(S(=O)(=O)c2ccccc2)s1,.,35*,.,.,-3,.,6,12
COc1cc(/C=N/OCC(=O)NC2CCCCC2C)ccc1OCc1ccc(Cl)cc1 (centres undefined),3,-1,6,1,3,-11,.,.
CCN1c2ccccc2NC2C1C(C(C)=O)C(=O)N2c1ccc(Cl)cc1 (centres undefined),-160,60*,.,45*,6,-10,76*,85*
CCOP(=O)(OCC)C(C#N)=C1SCN(c2ccccc2)CS1,0,4,9,0,5,.,.,.
SMILES,NRP1-CendR mod,TPT1 inh,Rpn11 inh,HNF4A DNA FP,Fh CTSL1 inh,PHOSPHO1 inh,TPT1 inh confirm,RNase T1 counter
CCOC(=O)c1sc(/N=C/c2c(C)[nH]n(-c3ccccc3)c2=O)c(C#N)c1C,.,30*,.,.,-4,-7,120*,124*
COc1cccc(CN2CCN(C(=O)C3CCC(=O)N(C4CCCC4)C3)CC2)c1 (centres undefined),18,-3,0,-2,2,23,.,.
Cc1ccc(S(=O)(=O)c2cc(C#N)c(=O)[nH]c2N)cc1,-39,33*,22,10,1,-1,23,29*
COc1ccc(C2=NN(c3nc(-c4ccc(CNC(C)=O)cc4)cs3)C(c3ccco3)C2)cc1 (centres undefined),-51,31*,35,15,11,16,11,16
Cc1cc(/C=C2\NC(=S)N(C)C2=O)ccc1N1CCCC1,134,137*,.,154,1,-80,128*,122*
COc1cccc(NC(=O)CCS(=O)(=O)c2cc3c(cc2Cl)NC(=O)CO3)c1,5,1,-2,1,-5,44,.,.
COc1ccc(-c2ccc3c(N)c(C(=O)c4ccc(OC)c(OC)c4)sc3n2)cc1,-53,54*,32,21,3,63*,60*,70*
Cn1cccc1/C=C1\SC(=S)N(Nc2ccccc2)C1=O,-42,42*,.,58*,8,16,72*,87*
Oc1cccc(Nc2nc(O)c(/C=C3\C=Nc4ccccc43)s2)c1,-46,77*,.,150,-1,12,130*,130*
O=C(NCCN1CCCCC1)c1cc(COc2c(F)cccc2F)on1,-3,2,0,2,-7,29,.,.
CSCCC(NS(=O)(=O)c1ccccc1F)C(=O)NCc1cccnc1 (centres undefined),-3,2,-3,0,1,.,.,.
COC(=O)[C@H]1[C@H]2C[C@@H]3c4[nH]c5cc(OC)ccc5c4CCN3C[C@H]2C[C@@H](OC(=O)c2cc(OC)c(OC)c(OC)c2)[C@@H]1OC,-54,41*,19,11,-1,.,45*,58*
COCCNC(=O)C1(C)CCCN(C(=O)c2ccc3snnc3c2)C1 (centres undefined),3,.,-2,-1,.,.,.,.
Cc1ccc(S(=O)(=O)NN2C(=O)/C(=C/c3cccn3C)SC2=S)cc1,.,57*,.,.,6,0,60*,74*
CC/C(=N/Nc1ccccc1)c1cnnc(-c2ccccc2)n1,-31,-1,3,14,-1,10,.,.
O=C(c1ccc(F)cc1)N1CCN(c2ncccn2)CC1,10,6,-4,0,-8,0,.,.

# Screening results deposited in PubChem by several laboratories.
